In the library only some 32% were active in any assay of this set; here they are far more common.
CYP2C19 act = activators of human cytochrome P450 2C19. P33261. recombinant CYP2C19, luciferin-H EGE luminescence; active compounds read high; 0 = fully inhibited enzyme, 1 = untreated enzyme. activation factor at 5 µM. 96,000 tested, under 10 active. AID 1025;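 active = activation factor of at least 2 at 5 µM in the primary screen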;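 also: 0 = wells with 2.5 mM tranylcypromine and 1 = vehicle-only wells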
CYP2C9 inhib = human CYP2C9 inhibition | CYP2C9 Supersomes, luciferin-H conversion, luminescence | AID 777 | inhibition, % at 5 µM | hit rate 20% among 96,000 | P11712;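 active = blocking of liver enzyme CYP2C9 beyond about 50% at 5 µM, limit read from the data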
Target sequence (P11712 whole entry, looked up): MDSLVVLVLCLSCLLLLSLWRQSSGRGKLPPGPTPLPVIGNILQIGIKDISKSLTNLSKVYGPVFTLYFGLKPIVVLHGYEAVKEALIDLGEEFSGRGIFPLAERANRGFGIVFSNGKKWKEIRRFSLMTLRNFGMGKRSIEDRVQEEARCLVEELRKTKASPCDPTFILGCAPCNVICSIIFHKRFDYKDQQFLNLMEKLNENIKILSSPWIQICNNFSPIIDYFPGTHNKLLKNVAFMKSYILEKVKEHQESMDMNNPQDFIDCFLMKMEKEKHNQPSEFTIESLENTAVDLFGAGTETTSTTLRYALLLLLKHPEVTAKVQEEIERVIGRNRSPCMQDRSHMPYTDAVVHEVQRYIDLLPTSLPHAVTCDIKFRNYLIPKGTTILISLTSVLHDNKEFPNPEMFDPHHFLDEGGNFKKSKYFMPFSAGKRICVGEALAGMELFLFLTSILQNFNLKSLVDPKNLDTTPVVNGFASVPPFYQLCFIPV
PostGolgi ctrl = yeast control strain growth, post-Golgi counter-screen. efflux-deficient yeast background strain, growth absorbance A615, 16 h. inhibition, % at 10 µM. hit rate 5% among 98,000
CYP2C19 inhib = blocks human cytochrome P450 2C19. P33261. CYP2C19 Supersomes, luciferin-H EGE luminescence, 30 min. inhibition, % at 5 µM. hit rate 21% among 96,000;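 active = CYP2C19 inhibition above a set limit at 5 µM in the primary screen, cut at about 50% in these data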;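 also: plate controls were negative control wells for no effect and 2.5 mM tranylcypromine positive control for full effect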
CYP2C9 act = increases human cytochrome P450 2C9 activity | recombinant CYP2C9, luciferin-H conversion, luminescence; active compounds read high; factor 1 = untreated enzyme, 0 = blocked | hit rate 1.4% among 96,000 | AID 1024 | activation factor at 5 µM;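 active = activation factor of 2 or more for CYP2C9 at a 5 µM dose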;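 also: 0 = sulfaphenazole-blocked wells and 1 = vehicle-only wells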
PostGolgi yeast = growth inhibition of a yeast mutant, post-Golgi transport screen; post-Golgi transport phenotypic cell assay; AID 739; hit rate 0.9% among 98,000; inhibition, % at 10 µM;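 also: yeast cells grown in 1536-well plates; yeast grown about 18 h at 30C before absorbance read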
Starred values were filed as active, the others as inactive; . = no result given. Rule as the data show it, unless noted: active = inhibition above about 30%; inactive = the rest.

SMILES | CYP2C19 act | CYP2C9 inhib | PostGolgi ctrl | CYP2C19 inhib | CYP2C9 act | PostGolgi yeast
CC1=C(C#N)C(NC(=O)c2ccc(C)cc2)(C(F)(F)F)C(=O)N1 (configuration not stated) | 0.1 | 17 | 6 | 92* | 0.8 | -27
COc1ccccc1S(=O)(=O)n1cc(Cc2ccccc2)c(N)n1 | . | . | 9 | . | . | -6
CCOC(=O)C1=C(C)NC2=C(C(=O)CCC2)C1c1cccs1 (configuration not stated) | 0.3 | 64* | -14 | 74* | 0.4 | 8
CCC(=O)Nc1nc2ccccc2n1CCN(C)C | 1 | -4 | 5 | -2 | 1 | -4
CCOC(=O)c1ccccc1NC1c2ccccc2C(=O)N1c1ccc(C)cn1 (configuration not stated) | 0.9 | 43 | 48* | 5 | 0.6 | -5
O=C(Nc1nc(-c2ccccc2)cs1)C1CCCCN1S(=O)(=O)c1ccccc1 (configuration not stated) | 0.3 | 92* | 35* | 72* | 0.1 | -7
O=C(CN1C(=O)c2ccccc2C1=O)Nc1sc2c(c1C(=O)NCc1ccco1)CCCC2 | 0.8 | 82* | 14 | 19 | 0.2 | 1
O=C(CSc1nc2c(sc3ccccc32)c(=O)n1Cc1ccco1)NCC1CCCO1 (configuration not stated) | 0.5 | 68* | 32* | 51* | 0.3 | 6
COc1ccc(-c2noc(-c3ccccc3C(=O)N3CCOCC3)n2)cc1 | 0.9 | 42 | -6 | 5 | 0.6 | 4
COc1cc(C)nc(N2CCCC(C(=O)Nc3cc(Cl)ccc3OC)C2)n1 (configuration not stated) | 0.2 | -15 | 19 | 84* | 1.1 | -7
Cc1c(NC(=O)c2ccc(N3CCCC3)c([N+](=O)[O-])c2)cccc1-c1nc2ccccc2s1 | 0.8 | 56* | -4 | 18 | 0.4 | -2
O=C(Cc1ccccc1)NC(Nc1ccccc1)C(Cl)(Cl)Cl (configuration not stated) | 0.2 | 73* | -8 | 82* | 0.3 | 15
Cn1c(N)c(S(=O)(=O)c2ccc(Br)cc2)c2nc3ccccc3nc21 | 0.8 | -8 | -2 | 18 | 1.1 | 3
CCN(CC)C(=O)CSc1nc2ncc(Br)cc2[nH]1 | 0.3 | 44 | 8 | 69* | 0.6 | -5
O/N=C/c1cc(Cl)ccc1OCc1cccc2ccccc12 | 0.5 | 76* | 61* | 53* | 0.2 | 24
CCSC1=NC2(CCCCC2)Nc2sc3c(c21)CCCC3 | 0.4 | 74* | 17 | 63* | 0.3 | 11
CCN(CC)S(=O)(=O)c1cccc(NC(=O)COC(=O)CCc2nc3ccccc3s2)c1 | 0.9 | -125 | 0 | 9 | 2.3* | 0
CCOC(=O)C1=C(N)OC2=C(C(=O)CCC2)C1c1cccs1 (configuration not stated) | 0.1 | 80* | 0 | 88* | 0.2 | -4
O=C(CCl)Nc1cc(-c2ccccc2)nn1-c1ccccc1 | 0.2 | 60* | 9 | 83* | 0.4 | 7
COc1ccc(NC(=O)CSc2nnc(-c3ccccc3)n2N)cc1 | . | . | 1 | . | . | 6
COc1ccc(CNC(=O)CSc2ncnc3nc[nH]c23)cc1 | 0.4 | 17 | 17 | 61* | 0.8 | 2
O=c1c2c3nc4ccccc4nc3n(-c3cccc(F)c3)c2ncn1Cc1ccc2c(c1)OCO2 | 1 | 0 | . | -2 | 1 | .
CC(=O)Nc1ccc(-c2cc(NC(C)=O)n(-c3ccccc3)n2)cc1 | 0.7 | 19 | -9 | 29 | 0.8 | 2
CC(=O)N1CCN(CCN=CC2=C(O)CC(c3cccs3)CC2=O)CC1 (configuration not stated) | 1 | -15 | 4 | -4 | 1.2 | 2
CC1CCCN(C(=O)CNC(=O)Cn2ccc3ccccc3c2=O)C1 (configuration not stated) | 1.1 | -38 | 3 | -6 | 1.4 | 2
COCCn1c(SCC(N)=O)nnc1-c1c[nH]c2ccccc12 | 0.7 | 12 | 8 | 27 | 0.9 | -1
O=C(O)c1cccc(COc2ccc(CO)cc2Cl)c1 | 0 | 94* | 20 | 99* | 0.1 | 7
Cc1c(C#N)c2ccccc2n1CC(=O)NCCc1c[nH]c2ccccc12 | 0.6 | 42 | 1 | 41 | 0.6 | 6

Source: PubChem BioAssay
